Assay [1] in a line: Nuclear factor erythroid 2-related factor 2/antioxidant responsive element (Nrf2/ARE) small molecule agonists: qHTS cell viability counter screen in human keratinocytes (AID 1919968; active = well fitted curve in the direction sought with a large enough effect in the repeat runs; an effect the other way counts as inactive or inconclusive; also: nearly all actives have a fitted effect of over 55% in size). The procedure, abridged: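 HaCaT ARE reporter line, 1,500 cells/well; 5 h settle, 37 C/5% CO2; cpd in DMSO pinned; 23 h exposure; CellTiter-Fluor, 1 h; fluorescence.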
In general terms: In qHTS, concentration-response curves come from the screen itself.

Assay [2] can be described thus: Nuclear factor erythroid 2-related factor 2/antioxidant responsive element (Nrf2/ARE) small molecule agonists: luciferase reporter gene qHTS assay in human keratinocytes (AID 1919969). Also: nearly all actives have a fitted effect of over 35% in size. Also: potency is read from the fitted curve at half-maximal effect.
Assay [3] concerns the target Gonadotropin-releasing hormone receptor (Homo sapiens) (UniProt P30968). In words: Human gonadotropin-releasing hormone receptor (GnRHR) small molecule agonists, calcium flux assay in GnRHR-HEK293 cells (AID 1920063). Also: nearly all actives have a fitted effect of over 35% in size. The procedure, abridged:
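GnRHR-HEK293, 1500 cells/well, 18 h 37 C/5% CO2; Ca dye 1 h 37 C; cpd pinned (DMSO), agonist mode; kinetic FL 480/540, 3 min, 1 s reads; 15 conc, n=3.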
In general terms: Calcium flux is commonly read through the fluorescence of an indicator in the cells.

The target in assay [4] is KiSS-1 receptor (Homo sapiens) (UniProt Q969F8). Put plainly: Human kisspeptin (KISS1R) small molecule agonists, calcium flux assay in KISS1R-HEK293 cells (AID 1920064; active = well fitted curve in the direction sought with a large enough effect in the repeat runs; an effect the other way counts as inactive or inconclusive). An outline of the steps:
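Stable human KISS1R HEK293 line; 18 h plating, 37 C/5% CO2; calcium dye 1 h 37 C; compound pin transfer; kinetic fluorescence Ex/Em 480/540, 3 min.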

Assay [5] can be described thus: G protein-coupled receptor (GPCR) small molecule agonists, calcium flux assay: HEK293 wild type cell line counter screen (AID 1920065). An outline of the steps:
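Kinetic fluorescence at Ex/Em 480/540, recorded every second over 3 min, served as the read-out after compound addition. Each compound was tested at 15 concentrations in triplicate on cells pre-loaded with calcium dye for 1 h.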

Assay [6] can be described thus: p53 small molecule agonists, cell-based qHTS assay with human liver microsomes (AID 1963577). An outline of the steps:
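Fluorescence of the beta-lactamase reporter in p53RE-bla cells, detected with LiveBLAzer substrate (2 h, room temperature, dark), served as the read-out after 16 h compound exposure at 37 C with human liver microsomes and NADPH, each 0.5 mg/mL final.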

Assay [7] is described as follows: p53 small molecule agonists, cell-based qHTS assay with rat liver microsomes (AID 1963578). The procedure, abridged:
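Cells carrying a p53 response element–beta-lactamase reporter were plated and rested 5 h, then dosed with compound in DMSO plus rat liver microsomes and NADPH, each at 0.5 mg/mL final. After 16 h at 37 C, LiveBLAzer substrate was added for 2 h.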

A short description of assay [8]: p53 small molecule agonists, cell-based qHTS assay with human liver microsomes: qHTS cell viability counter screen (AID 1963579). Also: nearly all actives have a fitted effect of over 45% in size. The procedure, abridged:
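Cytotoxicity counter screen: p53RE-bla, 4,000 cells/well; 5 h settle, 37 C/5% CO2; cpd + HLM 0.5 mg/mL + NADPH 0.5 mg/mL (final); 16 h, 37 C; CellTiter-Glo, 30 min RT, luminescence.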

Assay [9] in a line: p53 small molecule agonists, cell-based qHTS assay with rat liver microsomes: qHTS cell viability counter screen (AID 1963580). Also: nearly all actives have a fitted effect of over 45% in size. An outline of the steps: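 Intracellular ATP, by CellTiter-Glo luminescence, defines viability. HCT-116 p53RE-bla cells, 4,000 per well, were compound-treated in the presence of rat liver microsomes and NADPH for 16 h at 37 C.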
Assay [10] is described as follows: p53 small molecule agonists, cell-based qHTS assay: qHTS cell viability counter screen (AID 1963581). Also: nearly all actives have a fitted effect of over 45% in size. An outline of the steps: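 HCT-116 p53RE-bla cells, 4,000/well, plated 5 h before compound pin transfer; 16 h at 37 C; bla substrate 2 h RT; then CellTiter-Glo, 30 min RT, luminescence.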
A short description of assay [11]: p53 small molecule agonists, cell-based qHTS assay (AID 1963582; active = well fitted activation curve with a large enough effect in the signal ratio in the repeat runs, not every such curve was filed as active; the % refers to the signal ratio). An outline of the steps:
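Reporter line: p53RE-bla. Pre-incubation 5 h, 37 C, 5% CO2; compound (DMSO, pin tool) 16 h, 37 C; B/G FRET substrate 2 h RT; fluorescence intensity read.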

The target in assay [12] is 5-hydroxytryptamine receptor 2A (Homo sapiens) (UniProt P28223). Put plainly: 5-hydroxytryptamine receptor 2A (HTR2A) small molecule antagonists, cell-based qHTS assay (AID 1963586). Also: nearly all actives have a fitted effect of over 45% in size. An outline of the steps:
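Antagonist-mode intracellular calcium assay: DOI (4 nM) added after 5 min compound pre-incubation at room temperature to dye-loaded HTR2A-CHO cells. Fluorescence followed for 3 min, sampled every second.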

Assay [13] shares this target. In words: 5-hydroxytryptamine receptor 2A (HTR2A) small molecule agonists, cell-based qHTS assay (AID 1963587). Also: nearly all actives have a fitted effect of over 30% in size. An outline of the steps: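 Kinetic calcium-flux fluorescence (2 min, 1 sec intervals) after compound addition in agonist mode. HTR2A-CHO cells were cultured 18 h, then dye-loaded 1 h at 37 C.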
Assay [14] concerns the target Muscarinic acetylcholine receptor M1 (Homo sapiens) (UniProt P11229). In words: Cholinergic receptor muscarinic 1 (CHRM1) small molecule antagonists, cell-based qHTS assay (AID 1963588). Also: nearly all actives have a fitted effect of over 40% in size. The procedure, abridged:
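CHRM1-CHO calcium-flux assay, antagonist mode. Cells were seeded 18 h, dye-loaded 1 h at 37 C and given compound for 5 min at RT, then acetylcholine was added at 50nM. FDSS fluorescence was read 3 min; 15 concentrations, three runs.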

The target is the same in assay [15]. Put plainly: Cholinergic receptor muscarinic 1 (CHRM1) small molecule agonists, cell-based qHTS assay (AID 1963589). Also: nearly all actives have a fitted effect of over 35% in size. An outline of the steps: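 Human M1 in stable CHO line; 18 h plating, 1 h dye load 37 C; cpd added (agonist mode); Ca2+ fluorescence kinetic read, 1 s intervals; 15 conc, 3 runs.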
A short description of assay [16]: cAMP Responsive Elements (CRE) small molecule antagonists, cell-based qHTS assay (AID 1963591; active = well fitted inhibition curve with a large enough effect in the signal ratio in the repeat runs, not every such curve was filed as active; the % refers to the signal ratio). The procedure, abridged:
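Beta-lactamase reporter read by FRET substrate (LiveBLAzer B/G) after 2 h at room temperature. CRE-bla HEK293T cells had received compound plus 0.25 uM (final) NKH477 for 3 h at 37 °C.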

Assay [17] addresses D(2) dopamine receptor (Homo sapiens) (UniProt P14416). In words: Dopamine D2 receptor (DRD2) small molecule agonists, cell-based qHTS assay (AID 1963594). Also: nearly all actives have a fitted effect of over 35% in size. The procedure, abridged:
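cAMP accumulation in DRD2-HEK293 cells measured by HTRF after 1 h detection; compounds added 10 min before NKH477 (200nM […]) forskolin-analogue stimulation, 30 min at room temperature, with Ro20-1724 present at 0.1 mM final.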

For assay [18] the target is unchanged. In words: Dopamine D2 receptor (DRD2) small molecule antagonists, cell-based qHTS assay (AID 1963595; active = well fitted inhibition curve with a large enough effect in the signal ratio in the repeat runs, with a control signal flat; the % refers to the signal ratio). The procedure, abridged:
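HEK293 cells stably expressing DRD2, preincubated with 0.1 mM Ro20-1724 and compounds 10 min, were stimulated with 200 nM NKH477 plus 12 nM quinpirole for 30 min at room temperature; cAMP measured by HTRF (665/620 nm).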

Assay [19] is described as follows: cAMP Responsive Elements (CRE) small molecule agonists, cell-based qHTS assay (AID 1963590). An outline of the steps:
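HEK 293T CRE-bla, 2,000 cells/well, 18 h preincubation 37 C/5% CO2; cpds (DMSO) pinned, 3 h; LiveBLAzer B/G FRET substrate, 2 h RT.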

Assay [20] has as its target Beta-2 adrenergic receptor (Homo sapiens) (UniProt P07550). Put plainly: Adrenergic beta2 receptor (ADRB2) small molecule antagonists, cell-based qHTS assay (AID 1963592). Also: series mostly up to about 92 µM; nearly all actives have a fitted effect of over 50% in size. An outline of the steps:
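Cells (CHO, stable ADRB2 overexpression) incubated 18-20hr at 37C; compounds added from DMSO; agonist mix (1nM isoproterenol, 100uM IBMX, 25uM Ro-20-1724) added; 0.5hr RT; d2-cAMP and anti-cAMP-cryptate added; 1hr RT; 665/615 nm read.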

Several values for one entry are separate records, joined by “and”; a condition that tells them apart may be missing. Equal values may be shown once. Results filed as inconclusive are left out. The source holds several records for some structures; these can differ, active in one and inactive in another. Activity calls are given as the source filed them. Unless noted, calls follow the shape of the full dose curve.

Sequence of KiSS-1 receptor (Homo sapiens) (Q969F8 whole entry, looked up): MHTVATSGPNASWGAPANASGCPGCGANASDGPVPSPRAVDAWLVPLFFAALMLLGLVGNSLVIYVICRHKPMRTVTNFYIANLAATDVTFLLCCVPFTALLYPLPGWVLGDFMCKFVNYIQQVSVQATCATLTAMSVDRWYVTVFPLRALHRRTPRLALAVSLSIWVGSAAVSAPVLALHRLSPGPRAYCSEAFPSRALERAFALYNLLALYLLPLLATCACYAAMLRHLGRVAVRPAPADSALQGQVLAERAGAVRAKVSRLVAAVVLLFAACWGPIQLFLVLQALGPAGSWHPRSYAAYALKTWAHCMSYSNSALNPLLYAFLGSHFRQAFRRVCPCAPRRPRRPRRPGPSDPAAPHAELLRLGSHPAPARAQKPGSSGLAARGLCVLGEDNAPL
Sequence of Muscarinic acetylcholine receptor M1 (Homo sapiens) (P11229 whole entry, looked up): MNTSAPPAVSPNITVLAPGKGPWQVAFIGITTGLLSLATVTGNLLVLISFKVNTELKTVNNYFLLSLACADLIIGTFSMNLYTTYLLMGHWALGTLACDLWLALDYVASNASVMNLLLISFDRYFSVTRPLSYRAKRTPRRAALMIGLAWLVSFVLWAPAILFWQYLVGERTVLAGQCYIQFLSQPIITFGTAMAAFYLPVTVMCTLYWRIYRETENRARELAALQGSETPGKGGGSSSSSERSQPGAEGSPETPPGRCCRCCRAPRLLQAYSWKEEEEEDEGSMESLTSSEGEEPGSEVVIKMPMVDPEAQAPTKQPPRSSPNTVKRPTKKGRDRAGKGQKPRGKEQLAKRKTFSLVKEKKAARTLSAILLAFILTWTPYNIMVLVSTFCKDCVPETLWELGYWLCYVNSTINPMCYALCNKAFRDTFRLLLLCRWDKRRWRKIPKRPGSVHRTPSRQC
Sequence of 5-hydroxytryptamine receptor 2A (Homo sapiens) (P28223 whole entry, looked up): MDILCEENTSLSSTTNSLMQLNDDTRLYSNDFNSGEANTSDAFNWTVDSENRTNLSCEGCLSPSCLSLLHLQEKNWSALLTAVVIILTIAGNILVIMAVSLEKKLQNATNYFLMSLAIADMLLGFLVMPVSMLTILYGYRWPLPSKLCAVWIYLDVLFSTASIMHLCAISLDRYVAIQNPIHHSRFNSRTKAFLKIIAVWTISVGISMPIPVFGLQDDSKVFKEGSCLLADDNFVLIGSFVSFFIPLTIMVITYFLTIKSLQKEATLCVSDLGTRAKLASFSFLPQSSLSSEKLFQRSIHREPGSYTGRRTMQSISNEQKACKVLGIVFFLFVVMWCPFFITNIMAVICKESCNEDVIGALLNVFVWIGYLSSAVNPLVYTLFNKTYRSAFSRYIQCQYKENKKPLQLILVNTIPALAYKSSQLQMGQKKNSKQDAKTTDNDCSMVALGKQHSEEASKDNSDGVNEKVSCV
Sequence of Beta-2 adrenergic receptor (Homo sapiens) (P07550 whole entry, looked up): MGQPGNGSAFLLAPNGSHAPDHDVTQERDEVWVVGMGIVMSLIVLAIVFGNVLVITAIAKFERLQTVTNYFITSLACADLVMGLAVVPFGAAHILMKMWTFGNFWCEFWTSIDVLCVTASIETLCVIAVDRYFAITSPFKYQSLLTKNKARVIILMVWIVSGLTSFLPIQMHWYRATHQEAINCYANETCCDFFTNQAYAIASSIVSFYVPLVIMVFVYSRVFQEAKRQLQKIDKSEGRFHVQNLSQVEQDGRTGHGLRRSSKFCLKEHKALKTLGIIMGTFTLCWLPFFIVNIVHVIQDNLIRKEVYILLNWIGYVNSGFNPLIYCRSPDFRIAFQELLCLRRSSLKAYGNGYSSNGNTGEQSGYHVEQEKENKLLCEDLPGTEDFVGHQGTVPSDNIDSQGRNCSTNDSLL
Sequence of Gonadotropin-releasing hormone receptor (Homo sapiens) (P30968 whole entry, looked up): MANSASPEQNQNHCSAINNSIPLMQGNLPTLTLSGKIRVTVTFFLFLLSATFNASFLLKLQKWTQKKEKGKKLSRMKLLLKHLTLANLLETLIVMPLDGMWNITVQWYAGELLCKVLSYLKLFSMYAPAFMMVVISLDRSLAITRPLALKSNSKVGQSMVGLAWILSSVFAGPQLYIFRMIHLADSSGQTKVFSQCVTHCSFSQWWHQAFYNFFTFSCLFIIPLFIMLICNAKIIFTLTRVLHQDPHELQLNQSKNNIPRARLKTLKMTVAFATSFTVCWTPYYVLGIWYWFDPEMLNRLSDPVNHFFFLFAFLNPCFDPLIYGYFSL
Sequence of D(2) dopamine receptor (Homo sapiens) (P14416 whole entry, looked up): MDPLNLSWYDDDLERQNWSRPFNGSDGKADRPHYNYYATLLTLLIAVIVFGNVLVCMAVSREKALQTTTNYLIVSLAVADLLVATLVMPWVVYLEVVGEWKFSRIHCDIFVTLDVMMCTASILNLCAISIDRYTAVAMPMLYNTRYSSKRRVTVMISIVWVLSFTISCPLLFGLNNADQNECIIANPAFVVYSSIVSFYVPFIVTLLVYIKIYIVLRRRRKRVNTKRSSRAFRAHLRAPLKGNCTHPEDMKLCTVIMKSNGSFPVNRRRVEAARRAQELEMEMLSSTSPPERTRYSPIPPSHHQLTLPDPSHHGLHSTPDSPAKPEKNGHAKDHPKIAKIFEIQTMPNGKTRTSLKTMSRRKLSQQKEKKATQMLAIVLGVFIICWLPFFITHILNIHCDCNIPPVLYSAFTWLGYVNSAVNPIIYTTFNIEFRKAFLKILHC

Consider `N#CCc1ccccc1`, for which the Potency result in assay [1], in [2], in assay [3], in assay [4], in [5] and in assay [6] was “inactive” throughout. The Potency result in [7], in assay [8], in [9], in [10], in [11] and in assay [12] was “inactive” throughout. The Potency entry in [13], in [14], in assay [15], in [16], in assay [17] and in assay [18] was “inactive” in each case.
Regarding `Cc1cccc(C)c1N`, the Potency result in [1], in [2], in assay [3], in assay [4], in [5] and in assay [6] was “inactive” each time. In addition, the Potency entry in [7], in assay [8], in [9], in assay [10], in [11] and in assay [12] was “inactive” in each case. Moreover, the Potency entry in assay [13], in [14], in [15], in assay [19], in assay [16] and in [20] was “inactive” each time. The Potency result in assay [18] was “inactive”.
Consider `C=CC1(C)OC(=O)N(c2cc(Cl)cc(Cl)c2)C1=O` (stereo not given), for which the Potency entry in [1], in assay [3], in assay [4], in assay [5], in assay [6] and in assay [7] was “inactive” throughout. The Potency entry in [8], in [9], in [10], in assay [11], in assay [12] and in [13] was “inactive” throughout. For the same molecule, the Potency result in assay [14], in assay [15], in [19], in [16], in assay [17] and in assay [18] was “inactive” each time. Besides, in assay [2], the Potency is 68.2 µM (active) and inactive.
Consider `C/C=C/CC#N`, for which the Potency entry in assay [1], in [2], in [3], in [4], in [5] and in assay [6] was “inactive” throughout. The Potency result in assay [7], in assay [8], in assay [9], in assay [10], in assay [11] and in [12] was “inactive” each time. Moreover, the Potency result in [13], in assay [14], in assay [15], in [19], in [16] and in [17] was “inactive” in each case. In addition, in [18], the Potency result is “inactive”.
For `BrCCBr`, the Potency entry in assay [1], in assay [2], in [3], in assay [4], in [5] and in [6] was “inactive” in each case. Also, the Potency entry in assay [7], in assay [8], in assay [9], in assay [10], in assay [11] and in [12] was “inactive” each time. For the same molecule, the Potency entry in assay [13], in assay [14], in [15], in [16], in assay [20] and in assay [17] was “inactive” in each case. In [18], the Potency result was “inactive”.
In the case of `c1ccc(-c2cccc(-c3ccccc3)c2)cc1`, the Potency result in [1], in assay [3], in [4], in [5], in assay [6] and in assay [7] was “inactive” in each case. In addition, the Potency entry in assay [8], in assay [9], in assay [10], in assay [11], in [12] and in assay [13] was “inactive” in each case. Moreover, the Potency result in assay [14], in assay [15], in assay [16], in assay [20], in assay [17] and in assay [18] was “inactive” in each case. Moreover, the Potency in [2] was 21.9 µM (active) and 27.3 µM (active).
On to `CCCCC(C#N)(Cn1cncn1)c1ccc(Cl)cc1` (stereo not given), for which the Potency result in assay [1], in assay [2], in assay [3], in assay [4], in assay [5] and in assay [6] was “inactive” throughout. Moreover, the Potency entry in assay [7], in [8], in assay [9], in assay [10], in assay [11] and in [12] was “inactive” each time. The Potency entry in assay [13], in assay [14], in assay [15], in assay [20], in assay [17] and in assay [18] was “inactive” each time.
Consider `c1ccc2c(c1)Oc1ccccc1O2`, for which the Potency entry in assay [1], in assay [2], in [3], in [4], in [5] and in assay [6] was “inactive” each time. In addition, the Potency result in [7], in [8], in assay [9], in assay [10], in assay [11] and in assay [12] was “inactive” in each case. Besides, the Potency entry in assay [13], in assay [14], in assay [15], in assay [16], in assay [20] and in [17] was “inactive” each time. Further, the Potency result in assay [18] is “inactive”.
